The source of these data is PubChem BioAssay (NCI).

Test systems include SR leukemia; RPMI-8226 leukemia; OVCAR-8 ovarian; OVCAR-5 ovarian; OVCAR-4 ovarian; SK-OV-3 ovarian; IGROV1 ovarian; OVCAR-3 ovarian; HS 578T breast; NCI/ADR-RES ovarian; T-47D breast; BT-549 breast; MDA-MB-435 melanoma; SW-620 colon; MCF7 breast; HCT-116 colon; HCC-2998 colon; KM12 colon.
Common to all, as to assay: NCI-60 one-dose screen, 48 h (100 = growth as untreated, 0 = no growth, -100 = all killed)
Settings in all cases: 10 µM unless noted

This is part of a sample that, as a whole, favours compounds with a hit. Of some 83,000 tested, about 20% had one in any assay.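 The endpoint reported here, percent growth, reads 100 for growth as untreated, 0 for no net growth and -100 for all cells dead.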 Unmarked numbers belong to inactive results. Calls of active or inactive are those of the source. How the source made its calls: active means growth percent below 10; inactive means the rest.

Turning to `COc1cc(NC(N)=NCC(C)(C)COc2ccc(C(F)(F)F)cc2)cnc1C#N`, the growth is 49.8% in the assay with SR leukemia; 46% with RPMI-8226 leukemia; 81.8% in the assay on OVCAR-8 ovarian; 65% in the assay on OVCAR-5 ovarian; 65.8% with OVCAR-4 ovarian; 66.4% in the assay with SK-OV-3 ovarian. For the same compound, the growth in the assay on IGROV1 ovarian is 43.9%; with OVCAR-3 ovarian, 67.5%; in the assay on HS 578T breast, 31.6%; in the assay on NCI/ADR-RES ovarian it was 70.2%; with T-47D breast it was 30.3%; with BT-549 breast, 75.4%. For the same compound, the growth with MDA-MB-435 melanoma is 61.1%; in the assay with SW-620 colon, 69.9%; in the assay with MCF7 breast, 32.5%; with HCT-116 colon it was 37.7%; in the assay with HCC-2998 colon, 18.9%; in the assay on KM12 colon, 57.6%.
`CCCCOc1ccc(NC(=O)n2nc(NC(C)=O)c3cc(NC(C)=O)ccc32)cc1`: the growth in the assay on SR leukemia is 88.4%; with RPMI-8226 leukemia it was 76.9%; in the assay on OVCAR-8 ovarian it was 92.5%; in the assay on OVCAR-5 ovarian, 114%; in the assay with OVCAR-4 ovarian, 106%; with SK-OV-3 ovarian, 117%. Also, the growth in the assay on IGROV1 ovarian is 95.3%; in the assay with OVCAR-3 ovarian, 98%; with HS 578T breast, 103%; in the assay with NCI/ADR-RES ovarian it was 105%; in the assay on T-47D breast it was 83.2%; in the assay on BT-549 breast, 81%. The growth in the assay with MDA-MB-435 melanoma is 92.3%; in the assay with SW-620 colon, 121%; in the assay on MCF7 breast, 91.9%; in the assay on HCT-116 colon it was 88.8%; in the assay with HCC-2998 colon it was 101%; in the assay with KM12 colon, 111%.
Consider `O=C1C[C@H](Sc2nc(-c3ccc(F)cc3)cc(C(F)(F)F)n2)[C@H]2CO[C@@H]1O2`, for which the growth with SR leukemia is 17.9%; in the assay with RPMI-8226 leukemia it was 96.9%; with OVCAR-8 ovarian, 97.4%; in the assay on OVCAR-5 ovarian, 105%; in the assay with OVCAR-4 ovarian, 108%; with SK-OV-3 ovarian, 108%. The growth in the assay on IGROV1 ovarian was 115%; in the assay with OVCAR-3 ovarian, 91.6%; in the assay on HS 578T breast, 109%; with NCI/ADR-RES ovarian, 106%; with T-47D breast, 62.3%; with BT-549 breast, 111%. Moreover, the growth in the assay on MDA-MB-435 melanoma is 102%; with SW-620 colon, 67.5%; in the assay with MCF7 breast, 46.4%; with HCT-116 colon it was 75.6%; with HCC-2998 colon, 105%; in the assay on KM12 colon it was 101%.
Take `O=C(CCCCN1CCOCC1)Nc1ccc(Cn2nnc3c2C(=O)c2nnn(Cc4ccc(NC(=O)CCCCN5CCOCC5)cc4)c2C3=O)cc1`: the growth with SR leukemia was -22.2% (active); with RPMI-8226 leukemia it was -18% (active); in the assay with OVCAR-8 ovarian it was -36.2% (active); in the assay on OVCAR-5 ovarian, -23% (active); in the assay with OVCAR-4 ovarian, -73.9% (active); in the assay on SK-OV-3 ovarian, -68.2% (active). The growth in the assay with IGROV1 ovarian was -68.3% (active); in the assay with OVCAR-3 ovarian, -58.2% (active); in the assay with HS 578T breast it was 12.5%; in the assay on NCI/ADR-RES ovarian, 11%; with T-47D breast it was -50.5% (active); in the assay on BT-549 breast, -94.7% (active). For the same compound, the growth was -77% (active) in the assay on MDA-MB-435 melanoma; -50.1% (active) in the assay on SW-620 colon; -51.7% (active) with MCF7 breast; -91% (active) in the assay with HCT-116 colon; -62.3% (active) with HCC-2998 colon; -36.2% (active) in the assay on KM12 colon.
Regarding `O=C(CN1CCN(c2cc3c(cc2F)c(=O)c(C(=O)O)cn3C2CC2)CC1)Nc1nc(-c2ccccc2)cs1`, the growth in the assay with SR leukemia was 90.5%; in the assay with RPMI-8226 leukemia, 66.3%; with OVCAR-8 ovarian it was 52.1%; in the assay on OVCAR-5 ovarian, 97.7%; in the assay on OVCAR-4 ovarian, 97.5%; in the assay with SK-OV-3 ovarian, 93.9%. Further, the growth in the assay on IGROV1 ovarian is 84.7%; with OVCAR-3 ovarian, 90.3%; in the assay with HS 578T breast it was 60.5%; in the assay with NCI/ADR-RES ovarian, 92.7%; in the assay on T-47D breast, 72.8%; in the assay on BT-549 breast, 73.7%. For the same compound, the growth in the assay with MDA-MB-435 melanoma is 86.6%; in the assay on SW-620 colon, 91.7%; in the assay with MCF7 breast it was 86.8%; in the assay with HCT-116 colon, 81.2%; in the assay on HCC-2998 colon it was 92.6%; with KM12 colon it was 89.6%.
Turning to `Cc1nn(-c2nc3ccccc3[nH]2)c2c1C(c1ccc3c(c1)OCO3)CC(=O)N2` (centres undefined), the growth with SR leukemia was 14%; with RPMI-8226 leukemia, -18.4% (active); in the assay with OVCAR-8 ovarian, 36.9%; in the assay with OVCAR-5 ovarian, 105%; with OVCAR-4 ovarian it was 65.1%; in the assay on SK-OV-3 ovarian, 54.9%. The growth with IGROV1 ovarian is 21.3%; in the assay on OVCAR-3 ovarian it was -24.3% (active); with HS 578T breast, 38.2%; in the assay with NCI/ADR-RES ovarian it was 50.3%; in the assay on T-47D breast it was 45.6%; with BT-549 breast, 49.4%. The growth was 5.5% (active) in the assay with MDA-MB-435 melanoma; 10.8% in the assay on SW-620 colon; 17.4% in the assay with MCF7 breast; 6.24% (active) in the assay on HCT-116 colon; 63.6% in the assay on HCC-2998 colon; 1.53% (active) in the assay with KM12 colon.
Take `CS(=O)(=O)c1ccc(-c2cnc3ccc(-c4cccc(S(C)(=O)=O)c4)nn23)cc1`: the growth is 21.1% in the assay on SR leukemia; 18.8% in the assay on RPMI-8226 leukemia; 53.1% in the assay with OVCAR-8 ovarian; 44.2% in the assay with OVCAR-5 ovarian; 72.8% with OVCAR-4 ovarian; 43.4% with SK-OV-3 ovarian. Also, the growth in the assay on IGROV1 ovarian was 14%; with OVCAR-3 ovarian it was 33.3%; in the assay with HS 578T breast, 10%; with NCI/ADR-RES ovarian it was 80.9%; in the assay with T-47D breast it was 18.7%; in the assay with BT-549 breast, 23%. In addition, the growth in the assay on MDA-MB-435 melanoma is 49.6%; in the assay with SW-620 colon, 75.6%; in the assay with MCF7 breast it was 18.4%; in the assay on HCT-116 colon it was 34%; with HCC-2998 colon, 55.4%; with KM12 colon it was 47.1%.
With `O=C1/C(=C/c2ccc(Cl)cc2Cl)CN(S(=O)(=O)c2ccccc2)C/C1=C\c1ccc(Cl)cc1Cl`, the growth with SR leukemia was -11.6% (active); in the assay on RPMI-8226 leukemia, -21.9% (active); in the assay with OVCAR-8 ovarian, 13.6%; in the assay on OVCAR-5 ovarian, -3.2% (active); in the assay with OVCAR-4 ovarian it was 22.6%; in the assay on SK-OV-3 ovarian, 44.7%. For the same compound, the growth is -24.3% (active) with IGROV1 ovarian; -36.4% (active) in the assay on OVCAR-3 ovarian; 37.9% with HS 578T breast; 20.5% in the assay on NCI/ADR-RES ovarian; 23.7% in the assay on T-47D breast; -72.8% (active) in the assay on BT-549 breast. For the same compound, the growth in the assay with MDA-MB-435 melanoma was 3.98% (active); in the assay with SW-620 colon it was -15.2% (active); in the assay with MCF7 breast, 13.9%; with HCT-116 colon, -84% (active); with HCC-2998 colon, -15.3% (active); in the assay on KM12 colon it was -57.2% (active).
